“And” between values parts separate entries of the source, which are not always exact repeats. Equal entries are not always repeated. The source made the active and inactive calls.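 The calls were made as follows: active = thallium flux through the channel raised or lowered by more than 3 SD from vehicle-only wells, actives on both sides; inactive = the rest.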

The assay relates to F380Y/beta4. In words: BK channel mutant inhibitors and activators – cell-based, U2OS BacMam, thallium flux, beta subunits, selectivity assay, profiling panel (AID 1259406).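 Also: initial slope of Thallos dye fluorescence rise after thallium is added; log ratio against the mean of 0.3% DMSO vehicle wells on the same plate.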 The following applies: U2OS BacMam BK variants, at 30 µM.
As for `OCCN1CCN(CCCN2c3ccccc3Sc3ccc(C(F)(F)F)cc32)CC1`, the log fold change Tl+ flux was 0.354 (active).
Then `NS(=O)(=O)c1cc2c(cc1Cl)NC=NS2(=O)=O`, with -2.4e-05 (inactive); and `O=C1C(CCS(=O)c2ccccc2)C(=O)N(c2ccccc2)N1c1ccccc1` (centres undefined), with 0.0952 (inactive).
Then `Cc1ccc(-c2cc(C(F)(F)F)nn2-c2ccc(S(N)(=O)=O)cc2)cc1`, with 0.0167 (inactive); and `CN[C@H]1CC[C@@H](c2ccc(Cl)c(Cl)c2)c2ccccc21`, with 1.13 (active) and 1.04 (active); and `Cc1ccccc1C(OCCN(C)C)c1ccccc1` (centres undefined), with 0.102 (inactive) and 0.0432 (inactive).
`CCc1nc(N)nc(N)c1-c1ccc(Cl)cc1`: the log fold change Tl+ flux is -0.0112 (inactive).
Next, `COc1cc2nc(N(C)CCCNC(=O)C3CCCO3)nc(N)c2cc1OC` (centres undefined): 0.00267 (inactive); `CN(C)CCOC(c1ccc(Cl)cc1)c1ccccn1` (centres undefined): 0.0228 (inactive); `N[C@@H](C(=O)N[C@@H]1C(=O)N2C(C(=O)O)=C(Cl)CS[C@H]12)c1ccccc1`: -0.0331 (inactive).
For the compound `Nc1ncn([C@@H]2O[C@H](CO)[C@@H](O)[C@H]2O)c(=O)n1`, the log fold change Tl+ flux was -0.0152 (inactive).
Next, `NCc1ccc(S(N)(=O)=O)cc1`: -0.0354 (inactive); `Cc1ncc([N+](=O)[O-])n1CC(C)O` (centres undefined): 0.0424 (inactive).
Then `Cc1ccc(C)c(OCCCC(C)(C)C(=O)O)c1`, with 0.0166 (inactive).
Take `CN1CCCC(n2nc(Cc3ccc(Cl)cc3)c3ccccc3c2=O)CC1` (centres undefined): the log fold change Tl+ flux is 0.258 (active).
Then `NS(=O)(=O)c1cc2c(cc1C(F)(F)F)NC(Cc1ccccc1)NS2(=O)=O` (centres undefined), with 0.0179 (inactive).
In the case of `COC1=CC(=O)C[C@@H](C)[C@]12Oc1c(Cl)c(OC)cc(OC)c1C2=O`, the log fold change Tl+ flux was -0.0398 (inactive).
Next, `Cc1cn([C@H]2C[C@H](N=[N+]=[N-])[C@@H](CO)O2)c(=O)[nH]c1=O`: 0.0148 (inactive).
As for `CN(CCOc1ccc(CC2SC(=O)NC2=O)cc1)c1ccccn1` (centres undefined), the log fold change Tl+ flux was -0.0318 (inactive) and 0.0667 (inactive).
For `COc1ccc(OC)c(C(O)CNC(=O)CN)c1` (centres undefined), the log fold change Tl+ flux is 0.0115 (inactive).
As for `OC(CCN1CCCC1)(c1ccccc1)C1CCCCC1` (centres undefined), the log fold change Tl+ flux was 0.131 (active).
Turning to `NC(=O)N1c2ccccc2CC(=O)c2ccccc21`, the log fold change Tl+ flux is -0.0339 (inactive).
`CCCNCC(O)COc1ccccc1C(=O)CCc1ccccc1` (centres undefined): the log fold change Tl+ flux was 0.161 (active).
Next, `C/C=C/C(=O)N(CC)c1ccccc1C`: -0.00302 (inactive); `CCCCCCNC(=O)n1cc(F)c(=O)[nH]c1=O`: -0.0261 (inactive); `NC(=O)c1cnccn1`: 0.0145 (inactive).
`CN(C)CCc1c[nH]c2ccc(C[C@H]3COC(=O)N3)cc12`: the log fold change Tl+ flux was 0.0115 (inactive).
Turning to `COc1ccccc1OCC(O)COC(N)=O` (centres undefined), the log fold change Tl+ flux is 0.0136 (inactive).
Next, `COC(=O)Nc1nc2ccc(C(=O)c3ccccc3)cc2[nH]1`: -0.0277 (inactive); `CCn1cc(C(=O)O)c(=O)c2cc(F)c(N3CCN(C)CC3)cc21`: 0.0266 (inactive); `Cn1cnc([N+](=O)[O-])c1Sc1ncnc2nc[nH]c12`: -0.00991 (inactive).
For the compound `c1ccc2[nH]c(-c3cscn3)nc2c1`, the log fold change Tl+ flux was 0.0538 (inactive).
As to `Cc1onc(-c2c(Cl)cccc2Cl)c1C(=O)N[C@@H]1C(=O)N2[C@@H]1SC(C)(C)[C@@H]2C(=O)O`, the log fold change Tl+ flux was 0.00974 (inactive).
Then `Clc1ccc2c(c1)C(N1CCNCC1)=Nc1ccccc1O2`, with 0.0652 (inactive).
Then `CO[C@@]1(NC(=O)Cc2cccs2)C(=O)N2C(C(=O)O)=C(COC(N)=O)CS[C@@H]21`, with -0.02 (inactive).
As to `CCc1cccc2c3c([nH]c12)C(CC)(CC(=O)O)OCC3` (centres undefined), the log fold change Tl+ flux is -0.00239 (inactive).
Then `CC(C)(C)NCC(O)COc1cccc2c1C[C@H](O)[C@H](O)C2` (some centres undefined), with 0.0116 (inactive); and `O=S(=O)(O)CCS`, with 0.00454 (inactive).
As for `O=c1[nH]cc(F)c(=O)[nH]1`, the log fold change Tl+ flux is -0.0444 (inactive).

For the origin of these results see PubChem BioAssay.
